# Assay results reported in ChEMBL document CHEMBL3988442, “University of Dundee, Small-Polar-MMV Screening Library” (2021).
# Out of some 69,000 compounds screened, about 1,000 (1.4%) showed an effect of 50% or more. For the sample, strong results were picked, then their nearest neighbours and some compounds at random.
# Tested on: Leishmania donovani
# Test: Leishmania intramacrophage assay
# Type: functional, organism-based
# Parameters: scale not given: in the data most compounds retested in dose-response had high values
smiles,measurement,setting,value
Cn1ncc(C(=O)N2CCCC(n3cccn3)C2)c1C1CC1 (configuration not stated),Percent Effect,"30 µM, 30.03 µM",-6.982%
CCN(C(=O)Nc1cccnc1OC)C1CC1,Percent Effect,"30 µM, 30.03 µM",22.39%
COc1ncccc1NC(=O)N(Cc1ccc(C)o1)C1CC1,Percent Effect,"30 µM, 30.03 µM",53.3%
COc1ncccc1NC(=O)N(Cc1ccco1)C1CC1,Percent Effect,30 µM,6.992%
O=C1CCc2cc(OCCN3CCc4cncnc4C3)ccc2N1,Percent Effect,"30.3 µM, […]",41.19%
CC(=O)Nc1ccc(C(=O)N(C)Cc2ccc(F)cc2F)s1,Percent Effect,"30.3 µM, […]",41.29%
CC(OCc1ccccc1)C(=O)NC1CCN(CC(N)=O)CC1 (configuration not stated),Percent Effect,"30.3 µM, […]",21.11%
CCNC(=O)c1ccnc(N2CCCC(COc3ccccc3C)C2)c1 (configuration not stated),Percent Effect,"30.3 µM, […]",33.05%
COCCN(CC1CC1)c1nc(CCN)nc2ccccc12,Percent Effect,"30.3 µM, […]",14.22%
CC1(C)CN(C(CNS(N)(=O)=O)c2ccc(Cl)cc2)CCO1 (configuration not stated),Percent Effect,"30.3 µM, […]",-5.286%
CCCS(=O)(=O)CC(=O)N1CCN(CC2CC2)c2ccccc21,Percent Effect,"30.3 µM, […]",3.775%
Cc1nc2c(c(NCCc3nc4c(s3)CCCC4)n1)CCNCC2,Percent Effect,"30.3 µM, […]",49.04%
O=C1CO[C@H]2CN(Cc3ccc(F)c(F)c3)C[C@H]2N1,Percent Effect,"30.3 µM, […]",13.71%
Nc1nc(CCCNC(=O)c2ccc(C3CCCNC3)cc2)cs1 (configuration not stated),Percent Effect,"30.3 µM, […]",19.48%
COCc1ncc(CN2CC[C@@](C)(O)[C@@H](Cc3ccccc3)C2)cn1,Percent Effect,"30.3 µM, […]",11.16%
Cc1cnc(N2CC[C@@H]3O[C@@H](COCC(=O)N(C)C)CC[C@@H]32)nc1.O=C(O)C(F)(F)F,Percent Effect,"30.3 µM, […]",58.41%
COCCN(Cc1cccs1)c1nc(CCN)nc2ccccc12,Percent Effect,"30.3 µM, […]",70.83%
COc1ccc(CN2CCC3(CC2)CN(c2ccccn2)CCO3)cc1.O=C(O)C(F)(F)F.O=C(O)C(F)(F)F,Percent Effect,"30.3 µM, […]",-28.76%
CCC(C)NC(=O)NCc1cc2n(n1)CCCN(C1CCCCC1)C2 (configuration not stated),Percent Effect,"30.3 µM, […]",50.3%
Cc1ccc(CNC2(Cc3cc(CC(C)C)on3)COC2)o1,Percent Effect,"30.3 µM, […]",-12.32%
O=C(O)C(F)(F)F.O=S(=O)(NC1CCC12CCN(CC1CCOCC1)CC2)c1ccccc1 (configuration not stated),Percent Effect,"30.3 µM, […]",17.74%
Cc1ccccc1CC1(C(=O)O)CCCN(c2ncnc3[nH]ccc23)C1 (configuration not stated),Percent Effect,"30.3 µM, […]",-3.526%
Cc1ccc2c(n1)N(CCN(C)C)CCN(C(=O)c1cccs1)C2.O=C(O)C(F)(F)F.O=C(O)C(F)(F)F,Percent Effect,"30.3 µM, […]",50.31%
Cc1ccc(CN2CCCC23CCN(S(=O)(=O)c2ccccc2)C3)o1 (configuration not stated),Percent Effect,"30 µM, 30.03 µM",49.3%
Nc1nnc(CCNC(=O)c2cccc(C3CCCNC3)c2)s1 (configuration not stated),Percent Effect,"30.3 µM, […]",5.236%
CN(C)CCOCC1CN(Cc2ccsc2)Cc2ccnn2C1.O=C(O)C(F)(F)F.O=C(O)C(F)(F)F.O=C(O)C(F)(F)F (configuration not stated),Percent Effect,"30 µM, 30.03 µM",9.716%
COc1ccccc1-c1ccccc1CC1(C(=O)O)CCNCC1,Percent Effect,"30.3 µM, […]",-31.14%
CC(=O)c1ccc(C(=O)N2CCCCC2c2nc[nH]n2)cc1 (configuration not stated),Percent Effect,"30.3 µM, […]",66.49%
CNc1cc(CNC(=O)c2ccccc2)nc(-c2ccncc2)n1,Percent Effect,"30 µM, 30.03 µM",35.29%
Cc1ncn(CCNC(=O)Nc2ccc(F)c(Cl)c2)c(=O)c1C,Percent Effect,"30.3 µM, […]",0.8424%
C1Cc2nc(CCNc3nc(C4CC4)nc4c3CCNCC4)sc2C1,Percent Effect,"30.3 µM, […]",95.48%
COCCN1CC[C@H]2CN(Cc3ccc(C)s3)C[C@@H]2C1=O.O=C(O)C(F)(F)F,Percent Effect,"30.3 µM, […]",-9.099%
CC(Cc1cccc(F)c1)C(=O)NS(=O)(=O)c1ccc(F)cc1 (configuration not stated),Percent Effect,"30.3 µM, […]",5.076%
CC(CN1CCOCC1)NC(=O)c1cccc2cn[nH]c12 (configuration not stated),Percent Effect,"30.3 µM, […]",18.62%
CN(C)C(=O)c1cc2ncc(C(=O)NC3CCCC3)cc2n1C,Percent Effect,"30.3 µM, […]",-2.053%
Cc1ccc(CNC2CCCN(Cc3noc(C4CC4)n3)C2)s1 (configuration not stated),Percent Effect,30 µM,1.737%
Cc1ncccc1CNC1CCCN(Cc2noc(C3CC3)n2)C1 (configuration not stated),Percent Effect,30 µM,51.55%
Cc1ccsc1CNC1CCCN(Cc2noc(C3CC3)n2)C1 (configuration not stated),Percent Effect,30 µM,29.68%
Cc1ccc(N2CCCC(NCc3ccc(C)o3)C2)nn1 (configuration not stated),Percent Effect,"30 µM, 30.03 µM",1.465%
CCc1cc(N2CCC(Nc3ccc(Cl)cn3)CC2)ncn1,Percent Effect,"30.3 µM, […]",39.5%
CCc1cc(N2CCC(NCc3ccc(C)o3)CC2)ncn1,Percent Effect,"30.3 µM, […]",57.16%
COc1c(CNCCNC(=O)c2ccccc2)c(C)nn1C.Cl,Percent Effect,30 µM,37.81%
Cc1nc(C)n(CC2CCCCN2CCOc2cccc(C#N)c2)n1 (configuration not stated),Percent Effect,30 µM,14.77%
Cc1noc(C(C)N2CCN(c3ncnc4sccc34)CC2)n1 (configuration not stated),Percent Effect,"30.3 µM, […]",61.64%
CCc1noc(C(C)N2CCN(c3ncnc4sccc34)CC2)n1 (configuration not stated),Percent Effect,"30.3 µM, […]",17.92%
Cc1noc(C(C)N2CCN(c3ncnc4ccccc34)CC2)n1 (configuration not stated),Percent Effect,"30.3 µM, […]",-13.38%
Cc1cnn(C2CCCN(C(=O)c3cc[nH]n3)C2)c1 (configuration not stated),Percent Effect,"30.3 µM, […]",9.905%
CCC(CN1CCCC1)NC(=O)C1(c2ccc(F)cc2)CC1 (configuration not stated),Percent Effect,"30.3 µM, […]",52.84%
CCC(CN1CCCC1)NC(=O)C1(c2cccc(F)c2)CC1.O=C(O)CC(O)(CC(=O)O)C(=O)O (configuration not stated),Percent Effect,"30.3 µM, […]",43.99%
CCC(CN1CCCCC1)NC(=O)C1(c2ccc(F)cc2)CC1.O=C(O)CC(O)(CC(=O)O)C(=O)O (configuration not stated),Percent Effect,"30.3 µM, […]",18.07%
COCCCN1CCCN(C(C)c2nc(C3CC3)no2)CC1 (configuration not stated),Percent Effect,"30 µM, 30.03 µM",35.53%
CCOc1ccc(C(=O)N(C)Cc2nccn2CC(F)(F)F)cc1,Percent Effect,"30.3 µM, […]",3.454%
CCC(C)c1ccc(NC(=O)C2CCN(C(=O)N(C)C)CC2)cc1 (configuration not stated),Percent Effect,"30.3 µM, […]",18.48%
CCOc1ccnc(N2CCN(C(=O)c3ccncc3)CC2)n1,Percent Effect,30 µM,-11.04%
Cn1cc(CN2CCC3(CC2)CC(c2ccncc2)C(=O)N3)cn1.O=C(O)C(F)(F)F.O=C(O)C(F)(F)F (configuration not stated),Percent Effect,"30 µM, 30.03 µM",3.212%
Cc1cc(CN2CCC(C3CCN(CCc4ccccc4)C3)CC2)[nH]n1 (configuration not stated),Percent Effect,"30.3 µM, […]",16.23%
COc1ccc(CCN2CCCC(CN(C)Cc3[nH]cnc3C)C2)cc1 (configuration not stated),Percent Effect,"30.3 µM, […]",-2.681%
Cc1nc(C)n(CC2CCCN(CCc3ccncc3)C2)n1 (configuration not stated),Percent Effect,"30 µM, 30.03 µM",27.42%
CCN(CC1CCCN(CCc2cccc(OC)c2)C1)C(=O)CN(C)C (configuration not stated),Percent Effect,"30.3 µM, […]",48.28%
Cc1nc[nH]c1CN1CCC(C2CCN(CCc3ccccc3)C2)CC1 (configuration not stated),Percent Effect,"30.3 µM, […]",22.99%
COc1ccccc1CCN1CCCC(CN(C)Cc2cc(C)n[nH]2)C1 (configuration not stated),Percent Effect,"30.3 µM, […]",19.41%
Cc1nc[nH]c1CN(C)CC1CCCN(CCc2ccc(Cl)cc2)C1 (configuration not stated),Percent Effect,"30 µM, 30.03 µM",95.69%
CN(Cc1cccc(O)c1)CC1CCCN(CCc2ccc(Cl)cc2)C1 (configuration not stated),Percent Effect,"30 µM, 30.03 µM",95.8%
CCOCCC(=O)N(C)Cc1noc(C(C)C)n1,Percent Effect,"30.3 µM, […]",0.5615%
COc1cccc(OCC2CCCN(C(=O)c3ncc(F)cc3F)C2)c1 (configuration not stated),Percent Effect,"30.3 µM, […]",9.755%
Cc1ccc(-c2cnnc(N3CCCC3c3nonc3C)n2)o1 (configuration not stated),Percent Effect,"30.3 µM, […]",17.41%
Cc1ccc(OCC(=O)Nc2ncccc2OC(F)F)cc1,Percent Effect,"30.3 µM, […]",23.14%
Cc1ccc(C(=O)NCCCNc2ccc(C(F)(F)F)cn2)cc1,Percent Effect,30 µM,23.85%
Cc1noc(CN2CCN(C(=O)N(C)C)CC2)n1,Percent Effect,30 µM,8.701%
COc1cccc2c1OCC(NC(=O)NCCC(N)=O)C2 (configuration not stated),Percent Effect,"30.3 µM, […]",-3.86%
CC1CCC(NCCCN2CCOCC2)CC1 (configuration not stated),Percent Effect,"30.3 µM, […]",41.59%
Cc1ccc(C)c(-n2ncc(C(=O)NCC3COC(C)(C)O3)c2N)c1 (configuration not stated),Percent Effect,"30.3 µM, […]",6.712%
c1csc(CN2CCCN(c3ccc(Cn4ccnc4)cn3)CC2)c1,Percent Effect,"30.3 µM, […]",43.35%
c1cn(Cc2ccc(N3CCCN(C4CCCC4)CC3)nc2)cn1,Percent Effect,"30.3 µM, […]",60.72%
CC1CCN(c2ccc(CNC(=O)NCCn3ccnc3)cn2)CC1,Percent Effect,"30.3 µM, […]",-10.4%
Fc1ccc(N2CCCN(c3ccc(Cn4ccnc4)cn3)CC2)cc1,Percent Effect,"30.3 µM, […]",41.56%
CN(CC1CCN(c2ccccc2)C1)c1ccc(Cn2ccnc2)cn1 (configuration not stated),Percent Effect,"30.3 µM, […]",-5.433%
OC1CCN(C2CCN(c3ccc(Cn4ccnc4)cn3)CC2)CC1,Percent Effect,"30.3 µM, […]",61.02%
CC(=O)NC1CCN(C(=O)c2cnc(COc3ccccc3)nc2O)C1 (configuration not stated),Percent Effect,"30.3 µM, […]",6.861%
Cc1ccc(CN2CCc3onc(COc4cccnc4)c3C2)s1.O=C(O)C(F)(F)F.O=C(O)C(F)(F)F,Percent Effect,"30.3 µM, […]",-45.52%
O=S(=O)(NCc1ccnc(-n2ccnc2)c1)c1cncc(Cl)c1,Percent Effect,"30.3 µM, […]",-18.27%
COCCNC(=O)Cn1cc(OCc2ccc(F)cc2)c(=O)cc1CO,Percent Effect,"30.3 µM, […]",27.19%
Cc1nnc(N2CC[C@@H](OCC3CC3)[C@@H](Cc3ccccc3)C2)s1.O=C(O)C(F)(F)F,Percent Effect,"30.3 µM, […]",35.34%
CO[C@@H]1CCN(c2nnc(C)s2)C[C@@H]1Cc1ccccc1.O=C(O)C(F)(F)F,Percent Effect,"30.3 µM, […]",9.959%
Cc1nnc(N2CC[C@H](OCC3CC3)[C@@H](Cc3ccccc3)C2)s1.O=C(O)C(F)(F)F,Percent Effect,"30 µM, 30.03 µM",51.69%
O=C(Nc1cnccn1)[C@@H]1COC[C@H]2CN(C3CCC3)C[C@H]21.O=C(O)C(F)(F)F,Percent Effect,"30.3 µM, […]",-10.65%
CCc1nnc(Nc2cccc(C3CCN(CCO)CC3)n2)s1,Percent Effect,"30 µM, 30.03 µM",20.13%
